Data as given in the supplement of paper PMC10849652.
Of roughly 7,900 targets only a part is listed; those with a hit were picked by preference. About 0.6% of all pairs of compound and target were hits. Unmarked numbers belong to inactive results.

Legend:
Experiment in all cases: log2 fold change, soluble protein after heating vs DMSO (PISA); higher = thermal stabilisation; K562 cells, 10 uM, 30 min; active = over 0.2 and 3.5 SD of the protein, either way, in both replicates (recomputed)
bafetinib = compound: Cc1ccc(NC(=O)c2ccc(CN3CC[C@H](N(C)C)C3)c(C(F)(F)F)c2)cc1Nc1nccc(-c2cncnc2)n1 [bafetinib]
How it was run: (§1)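 K562 cells at 2×10^6 cells/mL were exposed to 10 μM compound for 30 min, then aliquots were heated for 3 min across 48°C-58°C, pooled, and extracted in PBS containing 0.5% NP-40 at 4°C. The supernatant after 21,000xg for 90 min was taken as soluble protein and measured by TMTpro 16plex LC-MS/MS with channel sums equalised. Thermal stability is reported relative to control samples, with values from duplicates. Fold changes are given on a log2 scale.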

[1] = compound: Cc1cccc(CC(=O)N2CCc3c2ccc(-c2cn(C)c4ncnc(N)c24)c3F)n1
How it was run: as §1

nilotinib = compound: Cc1cn(-c2cc(NC(=O)c3ccc(C)c(Nc4nccc(-c5cccnc5)n4)c3)cc(C(F)(F)F)c2)cn1 [nilotinib]
How it was run: as §1

[2] = compound: Cc1nc(Nc2n[nH]c3c2CN(C(=O)N[C@H](CN(C)C)c2ccccc2)C3(C)C)c2sccc2n1
How it was run: as §1

dasatinib = compound: Cc1nc(Nc2ncc(C(=O)Nc3c(C)cccc3Cl)s2)cc(N2CCN(CCO)CC2)n1 [dasatinib]
How it was run: as §1

[3] = compound: Cc1ncc(-c2ccnc(Nc3ccc(S(C)(=O)=O)cc3)n2)n1C(C)C
How it was run: as §1

[4] = compound: Cn1cc(-c2ccc3c(c2)CCN3C(=O)Cc2cccc(C(F)(F)F)c2)c2c(N)ncnc21
How it was run: as §1

[5] = compound: Cn1cc(-c2ccc3nnc(C(F)(F)c4ccc5ncccc5c4)n3n2)cn1
How it was run: as §1

tipifarnib = compound: Cn1cncc1[C@@](N)(c1ccc(Cl)cc1)c1ccc2c(c1)c(-c1cccc(Cl)c1)cc(=O)n2C [tipifarnib]
How it was run: as §1

mubritinib = compound: FC(F)(F)c1ccc(/C=C/c2nc(COc3ccc(CCCCn4ccnn4)cc3)co2)cc1 [mubritinib]
How it was run: as §1

[6] = compound: NC(=O)Nc1cc(-c2cccc(F)c2)sc1C(=O)N[C@H]1CCCNC1
How it was run: as §1

[7] = compound: NC(=O)c1cnc(N[C@@H]2CCCC[C@@H]2N)nc1Nc1cccc(-n2nccn2)c1
How it was run: as §1

[8] = compound: NC1(c2ccc(-c3nc4ccn5c(=O)[nH]nc5c4cc3-c3ccccc3)cc2)CCC1
How it was run: as §1

[9] = compound: NCC(=O)Nc1ccc(-n2nc(C(F)(F)F)cc2-c2ccc3c(ccc4ccccc43)c2)cc1
How it was run: as §1

entinostat = compound: Nc1ccccc1NC(=O)c1ccc(CNC(=O)OCc2cccnc2)cc1 [entinostat]
How it was run: as §1

vorinostat = compound: O=C(CCCCCCC(=O)Nc1ccccc1)NO [vorinostat]
How it was run: as §1

citarinostat = compound: O=C(CCCCCCNC(=O)c1cnc(N(c2ccccc2)c2ccccc2Cl)nc1)NO [citarinostat]
How it was run: as §1

silmitasertib = compound: O=C(O)c1ccc2c(c1)nc(Nc1cccc(Cl)c1)c1ccncc12 [silmitasertib]
How it was run: as §1

[10] = compound: O=C1NC(=O)C(c2cnc3ccccn23)=C1c1cn2c3c(cc(F)cc13)CN(C(=O)N1CCCCC1)CC2
How it was run: as §1

[11] = compound: c1cc(OCCN2CCCCC2)cc(-c2n[nH]c3ccc(-c4nnc[nH]4)cc23)c1
How it was run: as §1

Chain of UniProt Q6P3W2 (Q6P3W2 whole entry, looked up): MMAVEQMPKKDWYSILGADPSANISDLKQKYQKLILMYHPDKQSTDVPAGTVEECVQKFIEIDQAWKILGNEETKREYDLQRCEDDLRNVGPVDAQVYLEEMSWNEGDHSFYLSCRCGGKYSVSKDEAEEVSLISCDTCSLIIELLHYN
Chain of UniProt P49366 (P49366 whole entry, looked up): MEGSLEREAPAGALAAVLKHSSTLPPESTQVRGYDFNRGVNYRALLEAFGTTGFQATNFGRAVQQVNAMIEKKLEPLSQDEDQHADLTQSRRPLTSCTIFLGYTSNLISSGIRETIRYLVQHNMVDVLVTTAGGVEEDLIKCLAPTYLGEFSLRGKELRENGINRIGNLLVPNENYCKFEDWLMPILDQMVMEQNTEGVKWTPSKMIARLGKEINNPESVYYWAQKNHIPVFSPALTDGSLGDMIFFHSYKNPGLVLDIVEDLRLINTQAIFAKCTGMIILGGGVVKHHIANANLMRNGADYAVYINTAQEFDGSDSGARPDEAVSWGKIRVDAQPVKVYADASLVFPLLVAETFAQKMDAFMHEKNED
Chain of UniProt Q8N5C7 (Q8N5C7 whole entry, looked up): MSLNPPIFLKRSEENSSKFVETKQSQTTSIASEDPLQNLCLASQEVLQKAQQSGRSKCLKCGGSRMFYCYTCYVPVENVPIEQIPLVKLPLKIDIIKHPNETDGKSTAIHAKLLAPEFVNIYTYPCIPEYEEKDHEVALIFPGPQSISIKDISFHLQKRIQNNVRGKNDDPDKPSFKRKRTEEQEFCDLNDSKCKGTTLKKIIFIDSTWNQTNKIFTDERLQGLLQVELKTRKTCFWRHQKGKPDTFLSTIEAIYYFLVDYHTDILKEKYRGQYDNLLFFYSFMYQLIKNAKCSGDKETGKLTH
Chain of UniProt P50402 (P50402 whole entry, looked up): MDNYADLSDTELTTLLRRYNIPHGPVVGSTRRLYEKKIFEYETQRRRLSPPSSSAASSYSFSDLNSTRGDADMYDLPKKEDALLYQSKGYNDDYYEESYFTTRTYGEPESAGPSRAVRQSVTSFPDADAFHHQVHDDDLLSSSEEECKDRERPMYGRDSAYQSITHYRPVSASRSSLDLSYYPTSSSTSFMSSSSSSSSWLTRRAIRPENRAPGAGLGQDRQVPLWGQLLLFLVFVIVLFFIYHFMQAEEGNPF
Chain of UniProt Q8N3D4 (Q8N3D4 whole entry, looked up): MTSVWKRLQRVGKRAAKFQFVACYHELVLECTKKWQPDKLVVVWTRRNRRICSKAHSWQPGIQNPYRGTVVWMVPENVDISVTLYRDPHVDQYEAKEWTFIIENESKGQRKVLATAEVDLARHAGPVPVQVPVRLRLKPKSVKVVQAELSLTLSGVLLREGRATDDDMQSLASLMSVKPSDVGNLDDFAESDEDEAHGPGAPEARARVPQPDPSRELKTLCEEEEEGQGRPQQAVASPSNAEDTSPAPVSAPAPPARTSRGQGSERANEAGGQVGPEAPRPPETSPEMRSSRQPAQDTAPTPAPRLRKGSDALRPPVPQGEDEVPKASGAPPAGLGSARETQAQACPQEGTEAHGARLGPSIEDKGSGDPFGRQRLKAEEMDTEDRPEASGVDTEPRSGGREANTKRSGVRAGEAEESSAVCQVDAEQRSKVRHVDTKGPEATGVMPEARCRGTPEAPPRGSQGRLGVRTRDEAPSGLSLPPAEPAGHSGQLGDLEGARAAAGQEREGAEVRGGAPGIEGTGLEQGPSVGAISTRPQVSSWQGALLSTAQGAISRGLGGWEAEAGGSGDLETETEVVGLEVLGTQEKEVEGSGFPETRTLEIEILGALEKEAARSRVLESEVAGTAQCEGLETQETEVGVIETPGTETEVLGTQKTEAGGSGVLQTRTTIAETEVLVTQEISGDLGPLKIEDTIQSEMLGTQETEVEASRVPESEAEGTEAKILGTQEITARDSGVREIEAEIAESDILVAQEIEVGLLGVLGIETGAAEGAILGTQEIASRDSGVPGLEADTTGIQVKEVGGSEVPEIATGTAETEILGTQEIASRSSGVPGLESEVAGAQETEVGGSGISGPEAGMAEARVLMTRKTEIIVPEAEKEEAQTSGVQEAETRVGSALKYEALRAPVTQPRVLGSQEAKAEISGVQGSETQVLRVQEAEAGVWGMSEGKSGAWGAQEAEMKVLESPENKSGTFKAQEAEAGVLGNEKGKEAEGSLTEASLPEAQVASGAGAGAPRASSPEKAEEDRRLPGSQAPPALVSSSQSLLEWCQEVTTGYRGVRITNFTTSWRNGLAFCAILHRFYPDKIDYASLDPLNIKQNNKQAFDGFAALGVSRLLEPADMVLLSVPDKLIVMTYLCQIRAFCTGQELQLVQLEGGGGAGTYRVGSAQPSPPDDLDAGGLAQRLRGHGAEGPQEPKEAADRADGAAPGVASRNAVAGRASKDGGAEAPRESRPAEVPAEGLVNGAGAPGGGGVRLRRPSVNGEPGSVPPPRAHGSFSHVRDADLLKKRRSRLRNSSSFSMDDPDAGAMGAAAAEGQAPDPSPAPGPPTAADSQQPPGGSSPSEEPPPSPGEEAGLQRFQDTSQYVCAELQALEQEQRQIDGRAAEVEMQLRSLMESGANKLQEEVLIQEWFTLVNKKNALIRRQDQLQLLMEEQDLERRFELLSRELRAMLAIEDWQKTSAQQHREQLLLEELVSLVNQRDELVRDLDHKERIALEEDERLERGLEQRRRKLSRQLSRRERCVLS
Chain of UniProt P12259 (P12259 whole entry, looked up): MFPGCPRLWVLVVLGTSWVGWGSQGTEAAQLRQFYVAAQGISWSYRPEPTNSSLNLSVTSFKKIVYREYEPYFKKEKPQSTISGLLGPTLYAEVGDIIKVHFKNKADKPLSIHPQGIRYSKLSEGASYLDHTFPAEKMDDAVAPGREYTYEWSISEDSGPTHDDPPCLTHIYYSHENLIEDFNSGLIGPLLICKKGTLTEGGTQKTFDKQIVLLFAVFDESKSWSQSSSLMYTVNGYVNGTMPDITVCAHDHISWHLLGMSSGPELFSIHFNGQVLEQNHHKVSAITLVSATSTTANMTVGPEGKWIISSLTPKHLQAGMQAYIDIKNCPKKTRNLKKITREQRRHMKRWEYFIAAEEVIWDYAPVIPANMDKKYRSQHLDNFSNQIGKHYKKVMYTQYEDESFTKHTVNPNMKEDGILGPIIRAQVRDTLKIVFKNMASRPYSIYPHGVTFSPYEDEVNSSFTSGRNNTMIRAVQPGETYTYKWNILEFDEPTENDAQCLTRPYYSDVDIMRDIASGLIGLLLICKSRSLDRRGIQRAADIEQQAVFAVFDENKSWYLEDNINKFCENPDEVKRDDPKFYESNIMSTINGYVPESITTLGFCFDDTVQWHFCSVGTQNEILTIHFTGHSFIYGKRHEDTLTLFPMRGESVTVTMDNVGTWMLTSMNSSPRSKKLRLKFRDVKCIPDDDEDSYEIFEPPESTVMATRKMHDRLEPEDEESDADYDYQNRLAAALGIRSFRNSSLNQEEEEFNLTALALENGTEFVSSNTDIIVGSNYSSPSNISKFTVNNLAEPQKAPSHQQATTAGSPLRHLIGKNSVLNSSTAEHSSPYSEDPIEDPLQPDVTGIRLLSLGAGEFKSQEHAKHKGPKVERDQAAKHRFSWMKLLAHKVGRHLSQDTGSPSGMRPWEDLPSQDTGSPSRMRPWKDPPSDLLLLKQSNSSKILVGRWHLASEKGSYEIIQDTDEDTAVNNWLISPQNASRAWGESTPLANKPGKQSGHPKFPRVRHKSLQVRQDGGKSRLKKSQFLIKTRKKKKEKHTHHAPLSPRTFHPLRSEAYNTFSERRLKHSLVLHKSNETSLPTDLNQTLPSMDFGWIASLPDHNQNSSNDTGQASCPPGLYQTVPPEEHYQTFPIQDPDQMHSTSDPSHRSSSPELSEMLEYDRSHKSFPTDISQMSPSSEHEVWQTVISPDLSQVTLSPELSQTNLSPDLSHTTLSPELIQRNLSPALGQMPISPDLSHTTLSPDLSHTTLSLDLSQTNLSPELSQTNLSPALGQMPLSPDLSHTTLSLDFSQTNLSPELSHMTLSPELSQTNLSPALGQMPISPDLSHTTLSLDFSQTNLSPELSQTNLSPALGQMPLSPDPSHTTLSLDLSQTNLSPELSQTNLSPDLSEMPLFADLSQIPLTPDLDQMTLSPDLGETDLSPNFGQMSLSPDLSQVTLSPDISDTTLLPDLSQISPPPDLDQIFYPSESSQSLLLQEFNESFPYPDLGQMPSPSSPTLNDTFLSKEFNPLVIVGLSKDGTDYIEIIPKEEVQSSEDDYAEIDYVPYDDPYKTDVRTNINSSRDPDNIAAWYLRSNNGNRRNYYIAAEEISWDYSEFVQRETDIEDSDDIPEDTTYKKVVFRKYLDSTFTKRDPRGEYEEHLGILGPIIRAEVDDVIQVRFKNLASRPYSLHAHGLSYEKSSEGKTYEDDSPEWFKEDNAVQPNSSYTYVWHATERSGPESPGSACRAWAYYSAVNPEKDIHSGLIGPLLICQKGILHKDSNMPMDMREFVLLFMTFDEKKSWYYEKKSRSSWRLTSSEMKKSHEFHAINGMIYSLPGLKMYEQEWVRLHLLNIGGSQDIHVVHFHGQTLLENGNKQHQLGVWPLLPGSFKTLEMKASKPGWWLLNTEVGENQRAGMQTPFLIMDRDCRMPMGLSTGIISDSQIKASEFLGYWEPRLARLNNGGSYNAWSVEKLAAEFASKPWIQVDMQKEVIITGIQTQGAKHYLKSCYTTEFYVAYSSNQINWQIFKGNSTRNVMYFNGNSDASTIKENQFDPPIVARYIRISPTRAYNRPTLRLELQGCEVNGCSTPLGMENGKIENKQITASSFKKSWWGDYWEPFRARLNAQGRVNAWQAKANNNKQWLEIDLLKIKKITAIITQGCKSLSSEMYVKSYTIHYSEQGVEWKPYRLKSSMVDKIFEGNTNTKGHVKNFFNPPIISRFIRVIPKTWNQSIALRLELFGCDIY
Chain of UniProt O60888 (O60888 whole entry, looked up): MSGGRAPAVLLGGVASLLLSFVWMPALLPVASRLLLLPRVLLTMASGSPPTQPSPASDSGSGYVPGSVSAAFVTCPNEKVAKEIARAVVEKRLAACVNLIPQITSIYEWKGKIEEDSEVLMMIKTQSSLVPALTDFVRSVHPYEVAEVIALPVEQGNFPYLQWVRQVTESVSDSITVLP

Target	log2 fold change (bafetinib)	log2 fold change [1]	log2 fold change (nilotinib)	log2 fold change [2]	log2 fold change (dasatinib)	log2 fold change [3]	log2 fold change [4]	log2 fold change [5]	log2 fold change (tipifarnib)	log2 fold change (mubritinib)	log2 fold change [6]	log2 fold change [7]	log2 fold change [8]	log2 fold change [9]	log2 fold change (entinostat)	log2 fold change (vorinostat)	log2 fold change (citarinostat)	log2 fold change (silmitasertib)	log2 fold change [10]	log2 fold change [11]
CYP51A1 (UniProt Q16850)	0.02	-0.019	0.156	-0.03	0.092	-0.016	-0.016	-0.143	1.27 (active)	0.047	-0.018	-0.004	0.024	-0.033	-0.045	0.119	0.006	0.001	0.964 (active)	-0.112
EMD (UniProt P50402)	-0.167	-0.081	0.074	-0.071	-0.017	-0.045	-0.005	-0.098	0.087	0.031	-0.012	-0.064	-0.068	-0.041	-0.031	-0.017	-0.076	0.054	-0.084	-0.141
EDC3 (UniProt Q96F86)	-0.022	-0.013	-0.142	-0.127	-0.006	-0.151	-0.019	-0.006	-0.035	0	-0.162	-0.229	-0.119	-0.075	0.07	0.154	0.042	-0.047	-0.068	-0.152
ELOC (UniProt Q15369)	0.003	0.014	-0.028	0.013	0.032	-0.003	0.116	0.049	-0.027	0.005	-0.008	-0.011	-0.015	-0.008	0.024	0.024	0.036	-0.007	-0.107	-0.053
CTSV (UniProt O60911)	-0.696 (active)	-0.24	0.036	0.142	0.061	-0.056	0.016	-0.002	0.026	-0.009	0	-0.066	-0.296	-0.052	-0.063	-0.029	-0.008	0.027	-0.105	0.165
DTWD1 (UniProt Q8N5C7)	0.006	-0.014	0.057	0	0.001	0.082	0.051	-0.027	-0.02	0.02	-0.001	0.014	-0.147	-0.04	0.063	0.246 (active)	-0.001	-0.004	0.014	-0.064
EIF2S3 (UniProt P41091)	0.133	-0.023	-0.04	0.072	0.043	0.014	-0.081	-0.052	0.019	-0.017	0.034	0.006	0.163	0.025	-0.001	0	-0.044	-0.001	0.066	-0.154
EEF1AKNMT (UniProt Q8N6R0)	0.067	-0.008	-0.02	-0.062	-0.118	0.084	-0.031	0.003	-0.154	0.089	-0.025	-0.061	-0.109	-0.017	0.038	0.161	-0.002	0.059	0.055	0.031
DHX40 (UniProt Q8IX18)	-0.033	0.038	-0.052	-0.289 (active)	-0.229	0.118	0.103	0.035	0.017	0.084	-0.093	-0.036	-0.157	-0.042	-0.004	-0.097	0.081	-0.027	-0.116	-0.04
E2F4 (UniProt Q16254)	-0.053	-0.026	-0.016	-0.141	-0.095	0.012	-0.007	-0.006	-0.009	0.01	0.004	-0.052	-0.105	-0.032	0.016	-0.052	0.067	0.001	0.015	0.005
DDB1 (UniProt Q16531)	-0.019	-0.025	-0.004	0.027	0.046	-0.016	0.011	-0.001	-0.014	0.023	0.027	-0.025	-0.024	-0.004	-0.022	-0.021	0.02	-0.002	-0.018	-0.03
FAM177A1 isoform 2 (UniProt Q8N128)	-0.125	-0.007	-0.113	0.005	-0.098	-0.044	0.038	-0.005	-0.01	0.004	0.047	-0.053	-0.023	-0.038	0.007	0.072	0.047	0.029	-0.089	0.002
DPH5 isoform 5 (UniProt Q9H2P9)	0.025	0.037	0.013	-0.023	0.253 (active)	0.003	0.085	0.006	-0.121	0.049	-0.036	-0.005	0.209	-0.003	-0.018	-0.009	0.017	-0.008	0.109	0.038
DCUN1D1 (UniProt Q96GG9)	-0.083	0.026	-0.025	-0.018	-0.047	0	0.008	0.03	-0.059	0.015	-0.024	-0.048	-0.102	-0.01	0.016	0.002	0.054	0.002	-0.098	-0.02
EXOC2 (UniProt Q96KP1)	0.021	-0.089	-0.002	-0.135	-0.301	0.028	-0.011	-0.081	-0.066	0.035	0.039	-0.084	-0.218	-0.024	0.052	-0.013	0.105	0.035	0.028	-0.102
EXOC5 (UniProt O00471)	-0.016	0.061	-0.109	-0.258	-0.1	-0.078	0.022	0.026	-0.076	0.039	0.01	-0.101	-0.222	-0.063	0.069	0.086	0.027	0.042	-0.02	-0.153
CTSA (UniProt P10619)	-0.595 (active)	-0.04	0.052	0.015	0.112	-0.001	0.019	0.005	0.16	0.007	0.031	0.092	-0.067	-0.013	0.001	-0.03	-0.005	0.044	-0.023	0.134
EHBP1L1 (UniProt Q8N3D4)	0.194	-0.006	-0.081	-0.218	-0.123	0.256	0.005	0.006	-0.039	0.007	-0.091	-0.04	-0.039	-0.039	0	0.054	0.041	0.015	-0.043	-0.101
DNTTIP2 (UniProt Q5QJE6)	0.148	-0.05	0.064	-0.02	0.148	-0.29	-0.104	-0.035	0.256	-0.074	0.14	-0.054	0.155	0.029	-0.03	0.045	0.016	0.102	-0.028	-0.095
F5 (UniProt P12259)	-0.076	-0.02	0.021	0.019	0.05	0.023	0.072	0.111	0.153	-0.089	-0.095	-0.08	0.048	-0.024	-0.045	-0.016	-0.019	0.127	0.084	0.002
CUTA isoform 2 (UniProt O60888)	-0.148	0.1	0.016	0.016	0	-0.01	0.07	0.09	0.123	0.028	-0.022	0.153	0.013	0.063	0.019	-0.005	0.113	-0.031	-0.132	-0.046
DHPS (UniProt P49366)	0.026	-0.057	0.035	0.001	0.014	0.004	0.008	-0.005	-0.047	0.061	0.01	0.051	0.014	0.053	-0.045	0.04	0.022	-0.013	0.08	-0.026
EGR1 (UniProt P18146)	-0.257	0.141	-0.001	-0.352	–	-0.295	-0.24	-0.106	0.139	-0.121	-0.029	-0.346	0.345	0.066	0.091	-0.033	–	0.085	-0.109	–
DNAJC24 (UniProt Q6P3W2)	-0.079	–	0.019	-0.054	0.053	0.016	-0.1	-0.201	0.084	0.06	0.023	–	0.011	-0.129	0.055	–	0.102	0.052	-0.059	-0.169
